Results: PubChem BioAssay (NCI)
Compounds without any hit were thinned out: in the full panel of roughly 83,000, 20% have a hit.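 Negative percent growth values reflect cell death: -40 means 40% of the cells present at the start died, and -100 means all died.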 Unmarked numbers belong to inactive results. The source made the active and inactive calls.

Tested on: OVCAR-5 ovarian
Assay: NCI-60 one-dose screen, 48 h (100 = growth as untreated, 0 = no growth, -100 = all killed)
Details: 10 µM unless noted
Description: Growth inhibition of the OVCAR-5 human tumor cell line is measured as a screen for anti-cancer activity. Cells are grown in 96 well plates and exposed to the test compound for 48 hours. Compounds are tested at a single concentration, which is 10^-5 M for most compounds. The reported endpoint is percent growth (GI% or GIPRCNT), where numbers from 0 - 100% represent growth inhibition, and numbers from -100% - 0 represent cell death. For example, a value of 40 represents 60% growth inhibition. A value of 0 means no net growth occurred over the course of the experiment. A value of -40 indicates 40% of cells at the beginning of the experiment died by the end of the experiment. A value of -100 means all cells are dead at the end of the experiment.
NCI-60 Human Tumor Cell Lines Screen was performed using the standard one-dose NCI protocol, which is described in more detail at https://dtp.cancer.gov/discovery_development/nci-60/default.htm.
Compounds with GIPRCNT values below 10 were considered active. Activity score was based on GIPRCNT using the following formula: […]
Score is 0 for GIPRCNT values of 100 or above, 50 for GIPRCNT values of 0, and 100 for GIPRCNT values of -100.

Row | SMILES | growth
1 | C[C@@H](Nc1ncnc2ccc(-c3cnc(Cl)c(NS(C)(=O)=O)c3)cc12)c1ccccc1 | 38.4%
2 | CNC(=O)c1cc(-c2ccc(NS(=O)(=O)c3ccc(C)cc3)cc2)nc2cccnc12 | 117%
3 | O=C(Nc1nonc1-c1ccccc1)c1ccc(C(F)(F)F)cc1 | 100%
4 | O=S(=O)(Nc1ccc2c(c1)OCO2)c1ccc(-c2cnc(C3CC3)o2)cc1 | 60.7%
5 | CCOC(=O)c1c(N)c(C#N)cn1-c1cc(OC)c(OC)c(OC)c1 | 96%
6 | NC(N)=Nc1ccc(Oc2cccc(Nc3ccc(Cl)c(C(F)(F)F)c3)c2)cc1 | 58.8%
7 | COc1ccc(S(=O)(=O)NCCCNc2nccc(-c3cn(C(C)(C)C)nc3-c3ccc(Cl)c(OC)c3)n2)cc1 | 90.3%
8 | CCCn1cnc2c(c1=N)C(c1ccc(OC)cc1)c1sc3c(CC)cccc3c1O2 (stereo not given) | 41.1%
9 | NC(N)=Nc1ccc(Oc2cccc(NC(N)=Nc3ccc(I)cc3F)c2)cc1 | 65.5%
10 | CN(Cc1ccccc1)S(=O)(=O)/N=C1\NC(=O)NC1=C(Cl)Cl | 11.9%
11 | CC(=O)Nc1cccc(Nc2nc(N[C@@H](C)c3ccccc3)c3ccccc3n2)c1 | 18.6%
12 | CCCCc1nc(/C=N/Nc2nc(Nc3ccccc3)nc(Nc3ccc(S(N)(=O)=O)cc3)n2)c(Cl)[nH]1 | 102%
13 | NC(N)=Nc1ccc(Oc2cccc(Oc3ccc(Cl)c(C(F)(F)F)c3)c2)cn1 | -74.5% (active)
14 | COc1ccc(CCOc2cc3c(cc2OC)CCN(C(=O)NCc2cocn2)C3c2ccc(C)cc2C)cc1 (stereo not given) | 28.6%
15 | Cc1cc(C)c2sc(=O)n(Cc3nnc(SCCC(=O)O)o3)c2n1 | 99.4%
16 | CS(=O)(=O)Nc1cc(-c2ccc3ncc(C#N)c(NCc4ccccc4O)c3c2)cnc1Cl | 21.7%
17 | CC(Nc1c(C#N)cnc2ccc(-c3cnc(N)nc3)cc12)c1ccccc1 (stereo not given) | 23.5%
18 | Cc1cc(C)n(C(=O)c2sc(=S)n(-c3ccccc3)c2N=Nc2c(N)n[nH]c2N)n1 | 101%
19 | c1ccc(C(c2nc3ncncc3[nH]2)N2CSc3nc4ccccc4n3C2)cc1 (stereo not given) | 103%
20 | C=C(C)[C@@H]1CC[C@]2(COC)CC[C@]3(C)[C@H](CC[C@@H]4[C@@]5(C)CCCNC(C)(C)[C@@H]5CC[C@]43C)[C@@H]12 | 75.5%

Row | SMILES | growth
21 | COc1cc(-c2nc3sccn3c2-c2ccnc(S(C)(=O)=O)n2)ccc1F | 98.3%
22 | CN1CCN(Cc2ccc(NC(=O)c3cncc(C#Cc4cnc5ccc(OCC6(C)COC6)nn45)c3)cc2C(F)(F)F)CC1 | -73.2% (active)
23 | Cc1ccc(-c2nnc(SCc3ccc(O)c4ncccc34)o2)cc1 | 58.2%
24 | CCOP(=O)(OCC)OC[C@]12CCC(C)(C)C=C1[C@H]1CC[C@@H]3[C@@]4(C)CC[C@H](OP(=O)(OCC)OCC)C(C)(C)[C@@H]4CC[C@@]3(C)[C@]1(C)CC2 | -26.8% (active)
25 | CC(O)c1cc2ccccc2c(=O)o1 (stereo not given) | 103%
26 | CCO/C=N/C1=C(C#N)C(c2ccc(OC)cc2)c2sc3c(CC)cccc3c2O1 (stereo not given) | 43.5%
27 | Nc1nc(-c2cccc([N+](=O)[O-])c2)c(N=Nc2ccccc2)s1 | 79.4%
28 | O=C(O)c1ccc(-n2cc(CNc3cc(F)c(F)c(F)c3)c(-c3cccc(F)c3)n2)cc1 | 107%
29 | C=C(C=O)[C@@H]1CC[C@]2(COC(C)=O)CC[C@]3(C)C(CC[C@@H]4[C@@]5(C)CC[C@H](OC(C)=O)C(C)(C)[C@@H]5CC[C@]43C)[C@@H]12 (stereo not given in full) | 15.1%
30 | NC(N)=Nc1ccc(Oc2cccc(Nc3ccc(Cl)c(C(F)(F)F)c3)c2)cn1 | -64% (active)
31 | CC(C)(C)n1nnnc1C(Nc1cccc2c1OCO2)c1cc2cccc3ccc4cccc1c4c32 (stereo not given) | 91.9%
32 | CCNC(=O)Oc1ccc(/C(=C(/C)c2ccccc2)c2ccc(OCCN3CCCCCC3)cc2)cc1 | 35.1%
33 | O=c1c2ccccc2nc(COc2ccccc2)n1NS(=O)(=O)c1ccc(Cl)cc1 | 91.2%
34 | Cc1ccc(S(=O)(=O)N(CC[C@@H]2C[C@H]2c2cc3ccccc3o2)S(=O)(=O)c2ccc(C)cc2)cc1 | 98%
35 | Cc1ccc(-n2cc(/C=N/NC(=O)c3nc(N)n[nH]3)c(-c3ccc(S(C)(=O)=O)cc3)n2)cc1 | 105%
36 | COc1ccccc1NC1=C(Cl)C(=O)c2nc(C)ccc2C1=O | 78.9%
37 | COc1ccc([C@H]2c3[nH]c4ccccc4c3C[C@H]3C(=O)N(C4CCN(Cc5c(Cl)cccc5Cl)CC4)CC(=O)N23)c(OC)c1 | 96.7%
38 | CCCn1cnc2c(c1=N)C(c1ccc(Cl)cc1)c1sc3c(C)cccc3c1O2 (stereo not given) | 34.2%
39 | Nc1ncc(-c2ccc3ncnc(N4CCc5cc(F)c(F)cc54)c3c2)cn1 | 38.1%
40 | Nc1ncc(-c2ccc3ncnc(N4CCc5cc(F)c(Cl)cc54)c3c2)cn1 | 19.8%
